CHX counter – affects cycloheximide protein synthesis inhibition readout, counter-screen | cell reporter, cycloheximide protein synthesis inhibition counterscreen | hit rate 12% among 300,000 | max response, %; in the data active = max response mostly above about 13%, no sharp cut-off; inactive = mostly below about 14%; also: read at 38.3 µM for the half of the compounds with a filed dose; 0% is about no effect
Pf growth 48h – P. falciparum growth inhibition at 48 hours (one generation); P. falciparum luciferase growth in erythrocytes, 48 h; Potency, µM (titrated, usually from 28.7 µM), inactives show at the highest dose activity change, negative = inhibition, actives largely listed as inhibitors; hit rate 5.9% among 310,000; AID 504832; also: potency is read from the fitted curve at half-maximal effect; % is scaled to controls: 0 for no effect and ±100 for the full control effect
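Growth was read as firefly luciferase luminescence after a 48 h, 37 C, 5% CO2 exposure of compounds to reporter-bearing P. falciparum cultures (0.1% parasitemia, 2% hematocrit final) in Albumax-supplemented RPMI 1640.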
Shiga inhibitor – blocks Shiga toxin action in Vero cells; hit rate 9.2% among 290,000; inhibition, % at 38.7 µM; Vero cells, Shiga toxin protein synthesis inhibition reporter; AID 2315; in the data active = inhibition mostly above about 28%, no sharp cut-off; inactive = mostly below about 43%; also: 0% is about no effect
NS1 function inh – influenza NS1 inhibition; Potency, µM (doses to about 46.1 µM), for the others: at the highest dose activity, positive = more growth; AID 2326; hit rate 0.4% among 270,000; calls by dose curve; also: potency is read from the fitted curve at half-maximal effect; actives are rising curves; nearly all actives have a fitted effect of over 50% in size
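Read-out: OD600 growth recovery of NS1-expressing budding yeast. Cells grown overnight at 30C in -URA glucose medium, washed, resuspended and diluted 1:100 in 2% galactose assay medium, pH 6.0. Same strain lacking NS1 served as positive control.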
Pf growth 96h – inhibits malaria parasite growth, 96 h | P. falciparum luciferase reporter growth, 96 h | Potency, µM (series often up to 28.7 µM), for inactives: at the highest dose activity change, negative = inhibition, hits mostly inhibitors | hit rate 6.9% among 320,000 | AID 504834; also: potency is read from the fitted curve at half-maximal effect; % is scaled to controls: 0 for no effect and ±100 for the full control effect
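Two parasite generations (96 h, 37 C, 5% CO2) of compound exposure in infected erythrocytes (0.05% parasitemia, 2% hematocrit). Luciferase-reporter P. falciparum; decreased luminescence indicates inhibited growth, aimed at apicoplast-acting delayed death.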
An asterisk follows results filed as active; ? = inconclusive; nt = no result given; + = active, no number; ! = a repeat was not active. Hits are enriched below; roughly 21% of the tested compounds scored in any of these assays. Unless noted, calls follow the shape of the dose curve; as a rule, active = well fitted inhibition curve with a large enough effect; inconclusive = small, poorly fitted or top-dose-only effect, or another doubt; inactive = no such curve, though single readings can be large or run the other way.

SMILES | CHX counter | Pf growth 48h | Shiga inhibitor | NS1 function inh | Pf growth 96h
CCSc1nnc2nc3[nH]c4c(C)cccc4c3nn12 | 40* | 65% | 62* | nt | 3%
CCCCCCNC(=O)c1ccc(Br)o1 | 33*! | ? | +! | -29% | -3%
CCc1cc(=O)oc2cc(C)cc(OC(C)C(=O)NCCCn3ccnc3)c12 (stereo not given) | -6 | 10µM* | 8 | -13% | ?
COc1cc(/C=N/N=C(\N)c2nonc2N)cc(OC)c1O | 47* | 71% | 79* | 0% | 52%
CCOc1ccccc1NC(=S)NCCc1ccccc1 | 10 | 1% | 17 | nt | -27%
CCNC(=O)c1ccc(CSc2nc3ccccc3s2)cc1 | -2 | 2% | -11 | 7% | ?
COc1cc(/C=C/C(=O)OCC(=O)Nc2ccc(S(=O)(=O)N3CCCC3)cc2)ccc1O | -2 | ? | 16 | 15% | 9.3µM*
Cc1cc2c(OCC(O)CNCc3ccco3)cccc2[nH]1 (stereo not given) | 1 | 2.9µM* | -6 | 6% | 3.3µM*
CCCCNC(=S)N(C)/N=C/c1c(F)c(F)c(F)c(F)c1F | -1 | -4% | -8 | -1% | -4%
Cc1ccc2nc(N3CCC(C(=O)N4CCC5(CC4)OCCO5)CC3)sc2c1 | 40* | 36% | 79* | -23% | 13%
COC(=O)C(C)(C)ONC(=O)Nc1ccc([N+](=O)[O-])cc1 | 12 | 38% | 18 | -3% | ?
O=C(NCCCN1CCCC1)c1cccc(N2CCCC2=O)c1 | -3 | -19% | -5 | ? | ?
Cc1cc(C)n2nc(C(=O)Nc3ccc(S(=O)(=O)N(C)C)cc3)nc2n1 | -2 | -10% | -9 | 2% | ?
CCC1=NN(C(=O)c2cccc(Br)c2)C(O)(c2ccc(Br)cc2)C1 (stereo not given) | 41* | ? | 70* | -42% | ?
COc1ccc(S(=O)(=O)NNC(=O)Nc2ccc(F)cc2F)c(OC)c1 | -3 | 2% | -5 | 0% | -17%
O=C(c1ccc(-n2cncn2)c([N+](=O)[O-])c1)N1CCN(S(=O)(=O)c2ccc(Cl)cc2)CC1 | 1 | ? | -10 | -1% | 4.7µM*
CCCCn1cnc2c(oc3ccccc32)c1=O | 51* | 69% | 72* | -3% | ?
Cc1cccc2cc3ccc4ccccc4c3cc12 | nt | nt | nt | 7% | nt
COc1cccc(/C=C/C(=O)c2ccc3c(c2)OCCO3)c1OC | 47* | 75% | nt | -8% | 0%
CSc1nc(N)n2nc(C(C)(C)C)cc2n1 | 15* | 1% | 26 | 2% | 14%
O=C1c2ccc3c4c(ccc(c24)C(=O)N1c1cccc(O)c1)C(=O)N(c1cccc(O)c1)C3=O | -4 | 1.9µM* | 3 | 4% | 1µM*
O=C1C(NS(=O)(=O)c2cccs2)=C(N2CCN(c3ccccc3)CC2)C(=O)c2ccccc21 | 11 | ? | 44* | 10% | nt
CC(C)(C)c1ccc(NNC(=O)C2CCC2)cc1 | 2 | 29% | -2 | -4% | 13%
COC(=O)c1ccc2nc(NC(=O)CSCC(=O)OCC(=O)c3ccccc3)sc2c1 | 36* | 32% | 34 | -25% | 19%
O=C(N/N=C/c1ccc(Cl)cc1)C1CC12CCC2 (stereo not given) | 53* | 122% | 133* | nt | 44%
SMILES | CHX counter | Pf growth 48h | Shiga inhibitor | NS1 function inh | Pf growth 96h
CCSc1nnc(NC(=O)COc2ccc3ccccc3c2)s1 | 2 | 46% | 17 | -6% | 14%
COc1ccc(OC)c(C(c2nnnn2C2CCCC2)N2CCN(c3ccc(F)cc3)CC2)c1 (stereo not given) | -4 | 12µM* | 29 | -1% | 24%
COc1ccc(-c2cn(Cc3ccc(C(N)=O)cc3)c(-c3ccncc3)n2)cc1 | nt | 33% | nt | nt | 92%
Cc1cc(Cn2ccnc2)c(C)cc1Cn1ccnc1 | -2 | 13µM* | -8 | 0% | ?
CCOc1ccc(C(=O)N2CCN(Cc3ccccc3)CC2)cc1OCC | -2 | 3% | 14 | -11% | 165%
Cc1ccc(S(=O)(=O)N2CCOCC2)cc1NC(=O)CSc1ncccn1 | nt | ? | nt | nt | 4%
COc1ccc(/C=C2/Sc3ccc(C(=O)N4CCOCC4)cc3NC2=O)cc1OC | -1 | ? | -9 | 5% | 15µM*
CCOc1ccc(C(O)(CCC(C)C)C(CN2CCOCC2)c2ccccc2)cc1 (stereo not given) | -3 | 7.4µM* | -6 | -11% | 12%
Cc1onc(-c2c(F)cccc2Cl)c1C(=O)N1CCOC12CCCCC2 | 10 | 105% | -24 | -6% | -31%
S=C(NCCCN1CCOCC1)N1CCN(c2nc(-c3ccc(Cl)cc3)cs2)CC1 | -3 | 10% | 5 | 4% | 10%
CCOc1cc(NC(=O)c2cccs2)c(OCC)cc1NC(=O)c1ccccn1 | -2 | 0% | 9 | 1% | ?
N/N=C(\Cc1cscn1)c1ccc(O)cc1O | 36* | 9% | 80* | 6% | 0%
Cc1ccccc1CNC(=O)C(=O)NCCC1CCCCN1S(=O)(=O)c1cccs1 (stereo not given) | nt | ? | nt | nt | 12µM*
Cc1ccccc1NS(=O)(=O)c1ccc(-c2ccc(=O)[nH]n2)o1 | -7 | 2% | -8 | -2% | 13µM*
COc1ccc2c(c1)CCC/C2=N\NC(=O)c1ccoc1C | 86* | 70% | + | 21% | 15%
COc1ccc(C2=Nn3c(nnc3-c3cccc(OC)c3)SC2)cc1 | -9 | nt | -1 | nt | nt
Cc1ccc(C2=NN(C(=O)CCl)C(c3cccs3)C2)o1 (stereo not given) | 23* | 3.7µM* | 6 | -26% | 2.1µM*
O=C(NCCc1ccc(F)cc1)c1ccc([N+](=O)[O-])cc1 | 34* | 61% | 67* | -3% | 14%
CCN(CC)S(=O)(=O)c1ccc(-c2cn3cc(Cl)ccc3n2)cc1 | 19 | -13% | 20 | -7% | 36%
COc1ccc(CNC(=O)CN(C(=O)c2csnn2)c2ccc(F)cc2)cc1 | -1 | -10% | -1 | 10% | -2%
Cc1ccccc1NC(=O)C(NC1CCCCC1)C(C)C (stereo not given) | 1 | 9% | -4 | 5% | ?
O=C(c1oc(=O)c2ccccc2c1-c1ccccc1)N1CCN(C2CCCCC2)CC1 | -5 | nt | -5 | -4% | 15%
O=[N+]([O-])c1ccc(COc2cccc3cccnc23)cc1 | 68* | 64% | 143* | 0% | 7%
CC(=O)Nc1ccc(NC(=O)c2ccc(C)c(S(=O)(=O)Nc3cccc(C)c3)c2)cc1 | -2 | 12µM* | 6 | 4% | 44%
COc1ccc(C(=O)Nc2ccc3c(c2)nc2n3CCSC2)cc1 | 45* | ? | 86* | -5% | 56%
N=c1c2c(n(Cc3ccccc3)c3c1CCC3)CCC2 | -1 | 0.41µM* | -13 | -2% | 0.13µM*

Screening data (PubChem)
